We go through 5 molecules from PubChem BioAssay (EPA / NIEHS).

Calls of active or inactive are those of the source. The calls were made as follows: active = hit-call score of the fitted dose curve at least 0.9, where 1 is the maximum; inactive = score below 0.9.

Read-out in experiment [1]: Interferon-gamma inducible Protein 10 (IP10), CXCL10 (gene 3627)
Briefly: BSK_hDFCGF_IP10: BioMAP Diversity Plus: hDFCGF Assay for Interferon-gamma inducible Protein 10 (IP10) Biomarker Activity (AID 2283053). The conditions noted are these: primary human foreskin fibroblasts; actives raise or lower the signal. In outline: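 Chemical-treated human skin fibroblasts (primary) were sampled at 24 h for IP-10 by ELISA. Both increases and decreases relative to DMSO were scored.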

Read-out in experiment [2]: Urokinase-type plasminogen activator receptor (uPAR), PLAUR (gene 5329)
Briefly: BSK_CASM3C_uPAR: BioMAP Diversity Plus: CASM3C Assay for Urokinase-type plasminogen activator receptor (uPAR) Biomarker Activity (AID 2283054).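 Also: cell-surface uPAR protein level quantified by ELISA.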 The conditions noted are these: primary human coronary artery smooth muscle cells; actives raise or lower the signal.

Read-out in experiment [3]: Vascular cell adhesion molecule 1 (VCAM1), VCAM1 (gene 7412)
Briefly: BSK_CASM3C_VCAM1: BioMAP Diversity Plus: CASM3C Assay for Vascular cell adhesion molecule 1 (VCAM1) Biomarker Activity (AID 2283055).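 Also: VCAM-1 protein level quantified by ELISA on the cells.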 The conditions noted are these: primary human coronary artery smooth muscle cells; actives raise or lower the signal.

Read-out in experiment [4]: Collagen III, COL3A1 (gene 1281)
Briefly: BSK_hDFCGF_CollagenIII: BioMAP Diversity Plus: hDFCGF Assay for Collagen III Biomarker Activity (AID 2283056). The conditions noted are these: primary human foreskin fibroblasts; actives raise or lower the signal. In outline:
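Human foreskin primary fibroblasts were exposed to test chemicals for 24 h, after which collagen III was quantified by ELISA. Activity was fitted bidirectionally against DMSO as negative control and baseline.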

Read-out in experiment [5]: Epidermal growth factor receptor (EGFR), EGFR (gene 1956)
Briefly: BSK_hDFCGF_EGFR: BioMAP Diversity Plus: hDFCGF Assay for Epidermal growth factor receptor (EGFR) Biomarker Activity (AID 2283057). Particulars: primary human foreskin fibroblasts; actives raise or lower the signal. The method, boiled down: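 Cell-based multiplexed assay in primary human foreskin fibroblasts. EGFR is read by ELISA 24 h after treatment and compared with DMSO controls.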

Read-out in experiment [6]: Interleukin-8 (IL8), CXCL8 (gene 3576)
Briefly: BSK_hDFCGF_IL8: BioMAP Diversity Plus: hDFCGF Assay for Interleukin-8 (IL8) Biomarker Activity (AID 2283058). The conditions noted are these: primary human foreskin fibroblasts; actives raise or lower the signal. The method, boiled down:
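hDFCGF human dermal fibroblasts; 24 h chemical exposure; IL-8 by ELISA; bidirectional curve fit vs DMSO baseline; gain or loss of signal scored.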

Experiment [7] can be described thus: BSK_hDFCGF_Proliferation: Cell Proliferation Assessment in the BioMAP Diversity Plus: hDFCGF Assay (AID 2283059).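 Also: curves fitted for both rise and fall of signal versus DMSO baseline.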 The conditions noted are these: primary human foreskin fibroblasts. In outline: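 Total protein read at 560 nm after 0.1% SRB staining of TCA-fixed human skin fibroblasts, […]. Activity is fitted in both directions relative to DMSO as baseline.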

Read-out in experiment [8]: Macrophage colony-stimulating factor (MCSF), CSF1 (gene 1435)
Briefly: BSK_hDFCGF_MCSF: BioMAP Diversity Plus: hDFCGF Assay for Macrophage colony-stimulating factor (MCSF) Biomarker Activity (AID 2283060). Particulars: primary human foreskin fibroblasts; actives raise or lower the signal. The method, boiled down: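 Human foreskin primary fibroblasts were treated with test chemical for 24 h, and M-CSF was then measured by ELISA. Data were fitted bidirectionally against DMSO as the negative control and activity baseline.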

Experiment [9] in a line: BSK_hDFCGF_SRB: Viability Assessment in the BioMAP Diversity Plus: hDFCGF Assay (AID 2283061).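 Also: cells exposed to compound for 24 h before the read.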 The conditions noted are these: primary human foreskin fibroblasts. The method, boiled down:
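Human foreskin primary fibroblasts were treated with compound and assessed 24 h after dosing. Total protein was measured by sulforhodamine B staining (0.1% SRB after 10% TCA fixation, 560 nm read) as a cytotoxicity marker, with bidirectional fitting against DMSO baseline.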

Read-out in experiment [10]: TIMP metallopeptidase inhibitor 1 (TIMP1), TIMP1 (gene 7076)
Briefly: BSK_hDFCGF_TIMP1: BioMAP Diversity Plus: hDFCGF Assay for TIMP metallopeptidase inhibitor 1 (TIMP1) Biomarker Activity (AID 2283062). The conditions noted are these: primary human foreskin fibroblasts; actives raise or lower the signal. In outline:
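Primary human foreskin fibroblasts in the hDFCGF system were dosed with compound for 24 h, then TIMP-1 was measured by ELISA. Activity was fitted bidirectionally relative to DMSO control; parallel SRB staining assessed cytotoxicity.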

Read-out in experiment [11]: Monokine induced gamma interferon (MIG), CXCL9 (gene 4283)
Briefly: BSK_hDFCGF_MIG: BioMAP Diversity Plus: hDFCGF Assay for Monokine induced gamma interferon (MIG) Biomarker Activity (AID 2283063). The conditions noted are these: primary human foreskin fibroblasts; actives raise or lower the signal. The method, boiled down:
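ELISA read-out of MIG from primary human dermal fibroblasts 24 h post-dosing. Gain or loss of signal fitted bidirectionally, DMSO as baseline.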

Read-out in experiment [12]: Matrix Metallopeptidase 1 (MMP1), MMP1 (gene 4312)
Briefly: BSK_hDFCGF_MMP1: BioMAP Diversity Plus: hDFCGF Assay for Matrix Metallopeptidase 1 (MMP1) Biomarker Activity (AID 2283064). The conditions noted are these: primary human foreskin fibroblasts; actives raise or lower the signal. In outline: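 MMP1 levels quantified by ELISA 24 h after dosing human dermal fibroblast cultures, with parallel SRB total-protein staining for overt cytotoxicity. Data fitted in both directions against DMSO baseline.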

Read-out in experiment [13]: Vascular cell adhesion molecule 1 (VCAM1), VCAM1 (gene 7412)
Briefly: BSK_hDFCGF_VCAM1: BioMAP Diversity Plus: hDFCGF Assay for Vascular cell adhesion molecule 1 (VCAM1) Biomarker Activity (AID 2283065).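 As to AC50: VCAM-1 protein level quantified by ELISA after 24 h chemical exposure.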 Particulars: primary human foreskin fibroblasts; actives raise or lower the signal. The method, boiled down:
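Primary human foreskin fibroblasts (hDFCGF system) were dosed with chemical and VCAM-1 was measured by ELISA 24 h later. Bidirectional curve fitting used DMSO as negative control and activity baseline.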

Read-out in experiment [14]: Plasminogen activator inhibitor-1 (PAI1), SERPINE1 (gene 5054)
Briefly: BSK_hDFCGF_PAI1: BioMAP Diversity Plus: hDFCGF Assay for Plasminogen activator inhibitor-1 (PAI1) Biomarker Activity (AID 2283066). The conditions noted are these: primary human foreskin fibroblasts; actives raise or lower the signal. In outline:
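Human skin fibroblast cultures receive chemical for 24 h before PAI-1 is measured by ELISA; signal changes are fitted bidirectionally against DMSO-treated wells.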

Read-out in experiment [15]: Intercellular Adhesion Molecule 1 (ICAM1), ICAM1 (gene 3383)
Briefly: BSK_KF3CT_ICAM1: BioMAP Diversity Plus: KF3CT Assay for Intercellular Adhesion Molecule 1 (ICAM1) Biomarker Activity (AID 2283067). Particulars: primary human keratinocytes with fibroblasts; actives raise or lower the signal. In outline:
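Human keratinocyte plus foreskin fibroblast primary co-culture was exposed to chemical for 24 h. ICAM-1 was then quantified by ELISA, and the data were fit bidirectionally against DMSO as the negative control and baseline.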

The nature of experiment [16]: BSK_KF3CT_SRB: Viability Assessment in the BioMAP Diversity Plus: KF3CT Assay (AID 2283069). The conditions noted are these: primary human keratinocytes with fibroblasts. The method, boiled down:
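Cytotoxicity was gauged by SRB staining (0.1% SRB, 10% TCA fixation, 560 nm) of parallel cultures at 24 h. The cells were primary human skin keratinocytes co-cultured with fibroblasts, and activity was fitted in both directions against DMSO.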

Read-out in experiment [17]: Interleukin-1 alpha (IL1a), IL1A (gene 3552)
Briefly: BSK_KF3CT_IL1a: BioMAP Diversity Plus: KF3CT Assay for Interleukin-1 alpha (IL1a) Biomarker Activity (AID 2283070). The conditions noted are these: primary human keratinocytes with fibroblasts; actives raise or lower the signal. In outline: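 IL-1a was detected by ELISA 24 h after chemical treatment of a co-culture of human skin keratinocytes and foreskin fibroblasts. Gain or loss of signal was fitted against the DMSO baseline.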

Read-out in experiment [18]: TIMP metallopeptidase inhibitor 2 (TIMP2), TIMP2 (gene 7077)
Briefly: BSK_KF3CT_TIMP2: BioMAP Diversity Plus: KF3CT Assay for TIMP metallopeptidase inhibitor 2 (TIMP2) Biomarker Activity (AID 2283071). Particulars: primary human keratinocytes with fibroblasts; actives raise or lower the signal. In outline:
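Measurements come from ELISA detection of TIMP-2 at 24 hours in a dosed human keratinocyte and foreskin fibroblast co-culture. DMSO serves as negative control and baseline.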

Read-out in experiment [19]: Transforming growth factor beta 1 (TGFb1), TGFB1 (gene 7040)
Briefly: BSK_KF3CT_TGFb1: BioMAP Diversity Plus: KF3CT Assay for Transforming growth factor beta 1 (TGFb1) Biomarker Activity (AID 2283072). The conditions noted are these: primary human keratinocytes with fibroblasts; actives raise or lower the signal. In outline:
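TGF-b1 ELISA on a 24 h dosed co-culture of human keratinocytes and foreskin fibroblasts; cytotoxicity tracked in parallel cultures by SRB staining.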

Read-out in experiment [20]: Interferon-gamma inducible Protein 10 (IP10), CXCL10 (gene 3627)
Briefly: BSK_KF3CT_IP10: BioMAP Diversity Plus: KF3CT Assay for Interferon-gamma inducible Protein 10 (IP10) Biomarker Activity (AID 2283068). The conditions noted are these: primary human keratinocytes with fibroblasts; actives raise or lower the signal. The method, boiled down: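 Human keratinocyte plus foreskin fibroblast primary co-culture exposed to test chemical for 24 h; IP-10 measured by ELISA. Concentration-response fitted bidirectionally against DMSO control as baseline.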

For the molecule `O=C(O)Cc1cc(I)c(Oc2cc(I)c(O)c(I)c2)c(I)c1`, the AC50 in experiment [1] was 8.02 µM (active); in experiment [3], 13.4 µM (active); in experiment [4], 4.05 µM (active); in [5], 7.78 µM (active); in experiment [6], 22.2 µM (active); in experiment [7], 13.4 µM (active). The AC50 is 14 µM (active) in [8]; 12.2 µM (active) in experiment [9]; 10.7 µM (active) in [11]; 8.58 µM (active) in experiment [12]; 8.85 µM (active) in experiment [13]; 8.1 µM (active) in experiment [14]. The AC50 was 16.7 µM (active) in experiment [15]; 10.1 µM (active) in experiment [16]; 18.7 µM (active) in experiment [17]; 13.4 µM (active) in experiment [18]; 8.34 µM (active) in experiment [19]. For the same molecule, the result in [2] and in experiment [10] was inactive.
In the case of `NC(=O)N1C(=O)C(C(=O)c2cc(Cl)cs2)c2cc(F)c(Cl)cc21` (stereo not given), the AC50 in [1] was 5.92 µM (active); in experiment [2] it was 27.3 µM (active); in [3], 5.41 µM (active); in [4], 4.54 µM (active); in experiment [6] it was 16.6 µM (active); in experiment [7], 1.54 µM (active). The AC50 in [8] is 2.1 µM (active); in experiment [9] it was 5.47 µM (active); in experiment [10] it was 5.17 µM (active); in experiment [11] it was 12.7 µM (active); in experiment [12] it was 10.3 µM (active); in [13] it was 5.54 µM (active). The AC50 is 1.71 µM (active) in [14]; 12.4 µM (active) in [15]; 6.16 µM (active) in experiment [16]; 12.9 µM (active) in experiment [17]; 11.2 µM (active) in [18]; 7.48 µM (active) in experiment [19]. Also, the result in experiment [5] was inactive.
`CCCCCCCCC(=O)O`: the outcome in experiment [1], in experiment [2], in experiment [3], in [4], in experiment [5] and in experiment [6] was inactive. In addition, the result in [7], in [8], in experiment [9], in [11], in experiment [12] and in experiment [13] was inactive. Moreover, the outcome in [14], in [15], in [20], in [16], in experiment [17] and in experiment [18] was inactive. The result in [19] was inactive.
As to `COCC(C)O` (stereo not given), the result in experiment [1], in experiment [2], in experiment [3], in experiment [4], in experiment [5] and in [6] was inactive. Moreover, the result in experiment [7], in experiment [8], in experiment [9], in experiment [10], in experiment [11] and in [12] was inactive. Moreover, the outcome in [13], in experiment [14], in experiment [15], in experiment [16], in [17] and in experiment [18] was inactive. Also, in experiment [19], the outcome was inactive.
In the case of `CN1CCN(c2ccccc2/C=C2\SCCN(c3ccc(Cl)c(Cl)c3)C2=O)CC1`, the half-maximal activity concentration (AC50) in [1] is 30.7 µM (active); in experiment [4], 13.7 µM (active); in experiment [6], 32.3 µM (active); in experiment [7], 5.54 µM (active); in [8], 23.5 µM (active); in experiment [9], 28.3 µM (active). For the same molecule, the AC50 in [11] is 39 µM (active); in experiment [12] it was 38 µM (active); in [13] it was 31.8 µM (active); in experiment [14], 9.63 µM (active); in experiment [15], 31.8 µM (active); in experiment [20] it was 28.5 µM (active). Besides, the AC50 in experiment [16] was 30.8 µM (active); in [17], 30.6 µM (active); in experiment [18], 28.1 µM (active); in experiment [19] it was 29.1 µM (active). For the same molecule, the outcome in experiment [2], in [3] and in experiment [5] was inactive.
